In PubChem BioAssay AID1345082 (National Center for Advancing Translational Sciences (NCATS), 2018):
Out of some 94,000 compounds screened, about 4,000 (4.3%) were called active. Not shown: some 29% with an inconclusive outcome. The full list was thinned out, with actives kept by preference. A number with no mark means an inactive call. Calls follow the shape of the dose curve; as a rule, active = well fitted inhibition curve with a large enough effect; inconclusive = small, poorly fitted or top-dose-only effect; inactive = no such curve, though single readings can be large or run the other way.

test: Cytotoxic Profiling in NIH 3T3 Cell Line of Diverse Libraries Using Quantitative High-Throughput Screening; details: NIH 3T3 viability, CellTiter-Glo ATP luminescence, 48-72 h; series mostly up to 96.7 µM; activity change, negative = cytotoxicity: at the top concentration; also: nearly all actives have a fitted effect of over 55% in size
Outline: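 First NIH 3T3 cells are plated at 400 cells/well; next compound is pinned in; then plates incubate 48 or 72 hr at 37 °C; finally CellTiter-Glo is added and luminescence read after 10 min.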
% is scaled to controls: 0 for no effect and ±100 for the full control effect; potency is read from the fitted curve at half-maximal effect.

| SMILES | activity change, negative = cytotoxicity | Potency | outcome |
| --- | --- | --- | --- |
| COc1ccccc1-n1c(=O)c(C(=O)N2CCN([S+](C)(=O)[O-])CC2)nc2cccnc21 | -11.7% | – | – |
| CS(=O)(=O)c1cnc(NCCN2CCOCC2)nc1C1CCCNC1 (stereo not given) | – | – | inactive |
| Cc1ccc(CN2C[C@@H](CO)[C@H](c3nc(C)no3)C2)nc1 | -11.2% | – | – |
| Cc1ccc(CN2CCC3(Cc4ccccc4CNC3=O)C2)cc1 (stereo not given) | -26.8% | – | – |
| O=C(CCn1ccc(=O)[nH]c1=O)N1CCn2nc(Cc3ccccc3)cc2C1 | 0.159% | – | – |
| CC(=O)N1C[C@@H]2CCCN3CCC[C@@H]([C@H]23)[C@H]1CCCC(=O)NCc1cc(F)cc(F)c1 | – | – | inactive |
| COc1ccc(-n2nc(C)c([C@H]3C=C[C@@H](OC(=O)Nc4cccc(F)c4)C3)c2C)cc1 | – | 28.2 µM (active) | – |
| CC(=O)c1ccc(NC(=O)N2CCc3c(nc(-c4ccc(F)cc4)[nH]c3=O)C2)cc1 | – | – | inactive |
| COCC(=O)NC[C@@H]1C=C(C)[C@H](CC(=O)Nc2ccccn2)C[C@H]1C(C)C | -17% [at 138 µM] | – | – |
| Cc1cccc(-c2cccc(CN3CCC(NC(=O)Nc4ccccc4)CC3)c2)c1 | – | 12.6 µM (active) | – |
| Cc1ccccc1CNC[C@H]1O[C@@H]2C[C@@H](CC(=O)NC(C)C)O[C@@H]2[C@@H]1O | 0.345% [at 174 µM] | – | – |
| O=C(NC1CC1)c1cc2n(n1)CCN(C(=O)c1ccc3n[nH]nc3c1)C2 | -13.9% | – | – |
| O=C1CCN(C(=O)Cc2cccc(F)c2)CCCC(c2nc(-c3cccnc3)no2)CCN1 (stereo not given) | -20% | – | – |
| CCn1nc(C)cc1C(=O)N[C@H]1[C@H](O)[C@H](O)C[C@@H]1c1cccnc1 | -4.46% [at 174 µM] | – | – |
| COc1ccc(-c2ccc3ncc(Nc4ccc(C(F)(F)F)cc4)n3n2)cn1 | – | 79.4 µM (active) | – |
| CC(=O)N1CCCC(c2nn(-c3ccccc3)c(=O)[nH]2)C1 (stereo not given) | -15.9% [at 138 µM] | – | – |
| O=C1Nc2ccccc2CC12CCN2Cc1cncs1 (stereo not given) | -7.66% [at 138 µM] | – | – |
| O=C(CCNc1cnc2cnccn12)NC1CCN(Cc2ccccc2)CC1 | -24.1% | – | – |
| CCCCC(=O)N1CCC(OC2CCN(S(C)(=O)=O)CC2)CC1 | -18.1% | – | – |
| O=C(CCCc1ccccc1)Nc1ccnn1C1CCN(C(=O)CCn2cncn2)CC1 | -8.17% | – | – |
| CNC(=O)[C@@H]1[C@H]2CN(C3CCCCCC3)CCN2C[C@H]1c1ccccc1 | -42.5% | – | – |
| O=C(NC1CC1)C1CCCN(c2nc3ncccc3o2)C1 (stereo not given) | -5.51% [at 138 µM] | – | – |
| Cc1nc(N2CCC(NC(=O)c3cnccn3)CC2)cc(C(F)(F)F)n1 | -1.41% | – | – |
| CN(Cc1nccn1C)C(=O)c1cc(CN2CCC(Cc3ccccc3)CC2)on1 | -27.7% | – | – |
| c1ccc(-c2noc(-c3ccccc3OC3CCNC3)n2)cc1 (stereo not given) | – | 12.6 µM (active) | – |

| SMILES | activity change, negative = cytotoxicity | Potency | outcome |
| --- | --- | --- | --- |
| COc1cccc(CCC(=O)N2C[C@@H](Oc3ccccc3)C[C@@H]2C(=O)N2CCOCC2)c1 | -15.4% | – | – |
| CC[C@H]1CN(S(C)(=O)=O)CC[C@H]1CC(=O)NCc1ccco1 | – | – | inactive [at 174 µM] |
| COc1ccc(N2CCC(NS(=O)(=O)C3CC3)C2=O)cc1 (stereo not given) | -15.8% | – | – |
| COc1cccc([S+](=O)([O-])N2CCC3(CC2)C(=O)NN=C3c2ccncc2)c1 | -38.1% | – | – |
| Cc1ccc(OCc2nc(C3CCN(C(=O)c4c5c(nc6ccccc46)CCCC5)CC3)no2)cc1 | -25.4% | – | – |
| COc1ccc(F)cc1-c1ccc(CN2CCC(NC(=O)c3ccccc3)C2)cc1 (stereo not given) | – | 35.5 µM (active) | – |
| O=C(Cc1cccc(Cl)c1)N1CCC(c2nn(-c3ccc(Cl)cc3)c(=O)[nH]2)CC1 | – | 44.7 µM (active) | – |
| O=C(NCC1CCOCC1)Nc1cccc(Cl)c1 | -7.43% | – | – |
| COc1ccc(CCc2nc(NC(=O)Cn3nc4c(cc3=O)CCCCC4)n[nH]2)cc1 | -23.8% | – | – |
| CC(=O)N1CCN(C(=O)c2ccccc2N2CCOCC2)CC(O)C1 (stereo not given) | 1.1% | – | – |
| O=C1NC[C@@H](CCC(=O)N2CCN(c3ccccn3)CC2)N2C[C@@H](NCc3ccccc3)C[C@@H]12 | 4.35% | – | – |
| CC1(C)[C@H](Cc2cc(CN3CCCCC3)on2)C[C@@H]1NS(C)(=O)=O | -8.6% [at 174 µM] | – | – |
| COc1ccc(CC(=O)NC[C@@H]2C=C(C)[C@H](Cc3nc4ccncc4[nH]3)C[C@H]2C(C)C)cc1 | -26.3% | – | – |
| CCC(C)NC(=O)Cc1csc2nc(C)c(-c3cc(C)n(-c4ccc(C(C)C)cc4)n3)c(=O)n12 (stereo not given) | -34.3% | – | – |
| O=C([C@H]1C[C@@H](F)CN1S(=O)(=O)c1ccc(F)c(Cl)c1)N1CCOCC1 | -0.937% | – | – |
| O=C(NC1CCN(c2cc(-c3ccc(Cl)cc3)[nH]n2)C1)c1c[nH]c2ccccc12 (stereo not given) | – | 39.8 µM (active) | – |
| O=C(C1CCCCN1Cc1ccc(-c2cccs2)cc1)N1CCOCC1 (stereo not given) | 0.343% | – | – |
| COc1ccc(-c2cccc(C(=O)N3CCN(C(=O)c4ccc(Cl)nc4)CC3)c2)nn1 | -9.4% | – | – |
| Cc1cccc(C(=O)N2CCCN(c3nnc4ccccn34)CC2)c1 | -8.72% | – | – |
| Cc1ccc(CNC(=O)[C@@H]2COCC(=O)N2Cc2ccc(F)cc2)cc1 | -23.1% | – | – |
| c1cc(-c2ccc3c(c2)OCCCO3)n2ncnc2n1 | -6.36% | – | – |
| COc1cccc(C(=O)N2CCC(Cc3nc(-c4cnccn4)no3)CC2)c1 | -14.6% | – | – |
| O=C(C1CCOC1)N1CCC(N(Cc2ccccc2)C2CCOCC2)CC1 (stereo not given) | -1.09% | – | – |
| Cc1ccc(-n2nc3n(c2=O)CCN(C(=O)C(C)(C)C)C3)cc1 | – | 50.1 µM (active) | – |
| N[C@H]1CCN2C(=O)c3cc(-c4ccc(F)cc4F)ccc3NC(=O)[C@H]12 | – | 112 µM (active) | – |
